Test results from the supplement of paper PMC10849652.
Targets with a hit are over-represented here; the source holds about 8,800 in all. About 0.5% of all pairs of compound and target were hits.

Key:
Test in all cases: log2 fold change, soluble protein after heating vs DMSO (PISA); higher = thermal stabilisation; K562 lysate, 10 uM; active = over 0.2 and 3.5 SD of the protein, either way, in both replicates (recomputed)
vemurafenib = compound: CCCS(=O)(=O)Nc1ccc(F)c(C(=O)c2c[nH]c3ncc(-c4ccc(Cl)cc4)cc23)c1F [vemurafenib]
Procedure, shortened: (§1)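 Log-two fold change in thermal stability relative to solvent controls is reported from duplicates. For each sample, crude K562 extract from dounce-homogenised pellets in PBS pH 7.4 with 1 mM MgCl2, at 1 mg/mL protein, was treated with 10 μM compound for 30 min. Aliquots heated for 3 min across 48°C-58°C were pooled, brought to 0.5% NP-40 at 4°C and cleared at 21,000xg for 90 min. The supernatant was quantified by TMTpro 16plex LC-MS/MS with channel sums equalised.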

[1] = compound: CCCS(=O)(=O)Nc1ccc(F)c(C(=O)c2c[nH]c3ncc(Cl)cc23)c1F
Procedure, shortened: as §1

barasertib = compound: CCN(CCCOc1ccc2c(Nc3cc(CC(=O)Nc4cccc(F)c4)[nH]n3)ncnc2c1)CCOP(=O)(O)O [barasertib]
Procedure, shortened: as §1

[2] = compound: CC[C@@H]1C(=O)N(C)c2cnc(Nc3ccc(C(=O)NC4CCN(C)CC4)cc3OC)nc2N1C1CCCC1
Procedure, shortened: as §1

volasertib = compound: CC[C@@H]1C(=O)N(C)c2cnc(Nc3ccc(C(=O)N[C@H]4CC[C@H](N5CCN(CC6CC6)CC5)CC4)cc3OC)nc2N1C(C)C [volasertib]
Procedure, shortened: as §1

[3] = compound: CCn1c(C(=O)N(C2CC2)C2CC2)cc2c3c(ncn3C)c(Nc3cc(C)n(C)n3)nc21
Procedure, shortened: as §1

[4] = compound: CCn1cc(-c2ccnc3[nH]c(-c4cccc(CN(C)C)c4)cc23)c(-c2ccc(NC(=O)N(C)C)cc2)n1
Procedure, shortened: as §1

[5] = compound: CN1CCC(CNc2ccc3ncc(-c4cccc(OC(F)(F)F)c4)n3n2)CC1
Procedure, shortened: as §1

saracatinib = compound: CN1CCN(CCOc2cc(OC3CCOCC3)c3c(Nc4c(Cl)ccc5c4OCO5)ncnc3c2)CC1 [saracatinib]
Procedure, shortened: as §1

sotrastaurin = compound: CN1CCN(c2nc(C3=C(c4c[nH]c5ccccc45)C(=O)NC3=O)c3ccccc3n2)CC1 [sotrastaurin]
Procedure, shortened: as §1

alvocidib = compound: CN1CC[C@H](c2c(O)cc(O)c3c(=O)cc(-c4ccccc4Cl)oc23)[C@H](O)C1 [alvocidib]
Procedure, shortened: as §1

Tubastatin A = compound: CN1CCc2c(c3ccccc3n2Cc2ccc(C(=O)NO)cc2)C1 [Tubastatin A]
Procedure, shortened: as §1

[6] = compound: CNC(=O)C1=CC=CC=C1NC2=NC(=NC=C2Cl)NC3=C(C=C(C=C3)N4CCOCC4)OC
Procedure, shortened: as §1

defactinib = compound: CNC(=O)c1ccc(Nc2ncc(C(F)(F)F)c(NCc3nccnc3N(C)S(C)(=O)=O)n2)cc1 [defactinib]
Procedure, shortened: as §1

[7] = compound: CNc1nc(-c2ccc3c(N)n[nH]c3c2)cc(N2C[C@@H](C(=O)NC3CCCCC3)CC[C@H]2C)n1
Procedure, shortened: as §1

encorafenib = compound: COC(=O)N[C@@H](C)CNc1nccc(-c2cn(C(C)C)nc2-c2cc(Cl)cc(NS(C)(=O)=O)c2F)n1 [encorafenib]
Procedure, shortened: as §1

[8] = compound: COC(=O)[C@H](CCSC)NC(=O)C1=C(C=C(C=C1)NC[C@H](CS)N)C2=CC=CC=C2
Procedure, shortened: as §1

alisertib = compound: COc1cc(Nc2ncc3c(n2)-c2ccc(Cl)cc2C(c2c(F)cccc2OC)=NC3)ccc1C(=O)O [alisertib]
Procedure, shortened: as §1

[9] = compound: COc1cc2nc(-c3cc(F)ccc3O)nc(N[C@@H]3CNC[C@H]3C(C)(C)O)c2cc1OC
Procedure, shortened: as §1

gefitinib = compound: COc1cc2ncnc(Nc3ccc(F)c(Cl)c3)c2cc1OCCCN1CCOCC1 [gefitinib]
Procedure, shortened: as §1

Measured: log2 fold change

INPPL1 (UniProt O15357)
UniProt O15357, sequence (O15357 whole entry, looked up): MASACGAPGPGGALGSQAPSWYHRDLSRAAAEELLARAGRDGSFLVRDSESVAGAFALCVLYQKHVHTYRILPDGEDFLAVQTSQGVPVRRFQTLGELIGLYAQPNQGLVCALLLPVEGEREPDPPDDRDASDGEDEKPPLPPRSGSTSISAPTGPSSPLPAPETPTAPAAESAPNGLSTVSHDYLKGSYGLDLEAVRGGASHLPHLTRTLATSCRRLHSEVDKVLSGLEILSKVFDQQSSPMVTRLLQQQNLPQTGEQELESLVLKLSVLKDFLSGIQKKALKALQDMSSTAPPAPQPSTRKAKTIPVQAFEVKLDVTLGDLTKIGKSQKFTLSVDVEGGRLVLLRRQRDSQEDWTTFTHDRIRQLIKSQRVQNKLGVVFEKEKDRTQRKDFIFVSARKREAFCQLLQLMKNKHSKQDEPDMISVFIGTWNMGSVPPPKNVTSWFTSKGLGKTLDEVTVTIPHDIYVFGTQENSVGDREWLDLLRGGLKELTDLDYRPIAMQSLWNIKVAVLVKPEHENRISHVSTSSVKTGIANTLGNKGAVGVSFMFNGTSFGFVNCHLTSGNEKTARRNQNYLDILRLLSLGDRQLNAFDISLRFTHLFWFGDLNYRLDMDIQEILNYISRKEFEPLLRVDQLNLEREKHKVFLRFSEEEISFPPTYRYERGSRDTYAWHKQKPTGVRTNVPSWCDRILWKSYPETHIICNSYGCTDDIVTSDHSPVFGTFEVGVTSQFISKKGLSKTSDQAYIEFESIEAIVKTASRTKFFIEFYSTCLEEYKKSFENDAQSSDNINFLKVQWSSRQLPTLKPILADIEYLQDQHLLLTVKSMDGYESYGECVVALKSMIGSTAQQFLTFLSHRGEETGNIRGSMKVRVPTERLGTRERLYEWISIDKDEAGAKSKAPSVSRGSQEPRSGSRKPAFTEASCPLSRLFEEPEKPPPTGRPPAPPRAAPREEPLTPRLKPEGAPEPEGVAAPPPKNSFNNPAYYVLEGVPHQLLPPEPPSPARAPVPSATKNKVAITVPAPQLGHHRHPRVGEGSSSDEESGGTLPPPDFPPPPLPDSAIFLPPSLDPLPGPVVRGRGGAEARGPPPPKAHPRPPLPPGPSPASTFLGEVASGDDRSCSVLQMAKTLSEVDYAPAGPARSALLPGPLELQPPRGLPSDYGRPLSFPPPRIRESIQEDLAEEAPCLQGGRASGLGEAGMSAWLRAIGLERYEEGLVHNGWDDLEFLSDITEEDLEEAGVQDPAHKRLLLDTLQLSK
inactive: vemurafenib 0.023 | [1] 0.01 | barasertib 0.028 | [2] -0.02 | volasertib -0.047 | [3] 0.095 | [4] -0.017 | [5] -0.06 | saracatinib 0.005 | sotrastaurin 0.019 | alvocidib -0.001 | Tubastatin A -0.177 | [6] 0.039 | defactinib 0 | [7] -0.001 | encorafenib 0.009 | [8] 0.037 | alisertib 0.036 | [9] -0.013 | gefitinib 0.01

GMDS (UniProt O60547)
UniProt O60547, sequence (O60547 whole entry, looked up): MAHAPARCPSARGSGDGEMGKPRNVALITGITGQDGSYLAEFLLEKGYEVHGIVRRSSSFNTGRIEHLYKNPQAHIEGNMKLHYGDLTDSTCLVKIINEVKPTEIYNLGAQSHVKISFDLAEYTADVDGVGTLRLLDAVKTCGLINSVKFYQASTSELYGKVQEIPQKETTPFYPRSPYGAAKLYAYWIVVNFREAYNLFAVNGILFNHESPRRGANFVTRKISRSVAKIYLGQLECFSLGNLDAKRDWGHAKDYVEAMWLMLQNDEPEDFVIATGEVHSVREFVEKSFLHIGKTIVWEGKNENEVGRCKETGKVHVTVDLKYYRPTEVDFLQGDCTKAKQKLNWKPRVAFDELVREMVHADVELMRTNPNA
inactive: vemurafenib 0.057 | [1] 0.012 | barasertib 0.027 | [2] -0.088 | volasertib -0.034 | [3] -0.023 | [4] 0.019 | [5] 0.042 | saracatinib -0.033 | sotrastaurin 0.019 | alvocidib 0.036 | Tubastatin A -0.057 | [6] -0.017 | defactinib 0.042 | [7] 0.003 | encorafenib -0.059 | [8] 0.123 | alisertib 0.016 | [9] 0.023 | gefitinib -0.012

ILK (UniProt Q13418)
UniProt Q13418, sequence (Q13418 whole entry, looked up): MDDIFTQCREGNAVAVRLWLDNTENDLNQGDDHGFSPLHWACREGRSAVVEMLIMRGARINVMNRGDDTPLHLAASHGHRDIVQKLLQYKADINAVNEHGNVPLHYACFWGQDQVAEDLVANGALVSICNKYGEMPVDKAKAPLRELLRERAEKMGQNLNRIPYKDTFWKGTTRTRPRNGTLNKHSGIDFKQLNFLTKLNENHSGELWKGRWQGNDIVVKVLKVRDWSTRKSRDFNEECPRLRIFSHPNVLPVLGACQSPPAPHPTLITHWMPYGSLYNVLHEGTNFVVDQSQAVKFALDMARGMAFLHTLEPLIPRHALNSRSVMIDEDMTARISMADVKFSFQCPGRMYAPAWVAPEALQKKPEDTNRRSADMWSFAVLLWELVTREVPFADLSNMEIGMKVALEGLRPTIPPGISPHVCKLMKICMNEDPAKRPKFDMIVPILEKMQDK
inactive: vemurafenib 0.029 | [1] -0.024 | barasertib 0.059 | [2] -0.03 | volasertib -0.072 | [3] 0.016 | [4] -0.034 | [5] -0.019 | saracatinib 0.011 | sotrastaurin -0.002 | alvocidib 0.002 | Tubastatin A -0.084 | [6] -0.002 | defactinib -0.026 | [7] -0.061 | encorafenib -0.032 | [8] 0.038 | alisertib 0.007 | [9] -0.04 | gefitinib 0.013

ISCA1 isoform 2 (UniProt Q9BUE6)
UniProt Q9BUE6, sequence (Q9BUE6 whole entry, looked up): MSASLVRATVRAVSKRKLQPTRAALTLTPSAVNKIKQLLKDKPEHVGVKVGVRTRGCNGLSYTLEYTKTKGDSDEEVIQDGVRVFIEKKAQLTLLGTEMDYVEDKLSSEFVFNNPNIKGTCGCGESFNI
active: [4] 0.425
inactive: vemurafenib 0.007 | [1] -0.059 | barasertib 0.028 | [2] 0.042 | volasertib 0.03 | [3] -0.051 | [5] -0.21 | saracatinib 0.028 | sotrastaurin 0.021 | alvocidib 0.103 | Tubastatin A 0.023 | [6] 0.037 | defactinib 0.092 | [7] 0.071 | encorafenib -0.034 | [8] -0.003 | alisertib -0.286 | [9] 0.075 | gefitinib -0.025

HDLBP, A0A024R4E5
inactive: vemurafenib 0.008 | [1] 0.024 | barasertib -0.017 | [2] 0.016 | volasertib -0.04 | [3] 0.011 | [4] -0.018 | [5] -0.008 | saracatinib -0.002 | sotrastaurin 0.004 | alvocidib -0.004 | Tubastatin A -0.082 | [6] 0.01 | defactinib 0.001 | [7] 0.004 | encorafenib 0.028 | [8] 0.073 | alisertib -0.005 | [9] 0.003 | gefitinib 0.003

HLCS (UniProt P50747)
UniProt P50747, sequence (P50747 whole entry, looked up): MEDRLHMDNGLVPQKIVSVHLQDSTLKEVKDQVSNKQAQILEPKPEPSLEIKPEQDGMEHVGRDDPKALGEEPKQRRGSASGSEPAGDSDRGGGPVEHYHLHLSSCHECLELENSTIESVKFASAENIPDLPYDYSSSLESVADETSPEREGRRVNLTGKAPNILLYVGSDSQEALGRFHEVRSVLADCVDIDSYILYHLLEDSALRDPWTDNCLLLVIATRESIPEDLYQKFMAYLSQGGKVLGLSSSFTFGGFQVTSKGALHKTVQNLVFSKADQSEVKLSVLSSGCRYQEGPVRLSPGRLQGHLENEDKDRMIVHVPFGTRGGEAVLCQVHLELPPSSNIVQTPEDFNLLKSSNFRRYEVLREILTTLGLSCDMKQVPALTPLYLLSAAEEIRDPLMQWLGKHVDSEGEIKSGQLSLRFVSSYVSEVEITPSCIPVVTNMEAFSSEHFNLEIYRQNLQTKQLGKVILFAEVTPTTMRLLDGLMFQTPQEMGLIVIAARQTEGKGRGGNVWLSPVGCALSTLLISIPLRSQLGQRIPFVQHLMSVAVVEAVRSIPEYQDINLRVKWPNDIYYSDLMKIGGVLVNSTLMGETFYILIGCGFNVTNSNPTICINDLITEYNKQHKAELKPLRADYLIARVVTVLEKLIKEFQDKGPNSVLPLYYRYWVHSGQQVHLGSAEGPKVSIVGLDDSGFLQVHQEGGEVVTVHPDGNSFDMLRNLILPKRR
active: [4] 0.293
inactive: vemurafenib -0.002 | [1] 0.034 | barasertib -0.001 | [2] -0.034 | volasertib -0.054 | [3] 0.003 | [5] -0.041 | saracatinib -0.026 | sotrastaurin 0.027 | alvocidib -0.015 | Tubastatin A 0.036 | [6] 0.018 | defactinib 0.017 | [7] 0.025 | encorafenib 0.003 | [8] 0.053 | alisertib -0.01 | [9] 0.038 | gefitinib 0.013

HAUS8 (UniProt Q9BT25)
UniProt Q9BT25, sequence (Q9BT25 whole entry, looked up): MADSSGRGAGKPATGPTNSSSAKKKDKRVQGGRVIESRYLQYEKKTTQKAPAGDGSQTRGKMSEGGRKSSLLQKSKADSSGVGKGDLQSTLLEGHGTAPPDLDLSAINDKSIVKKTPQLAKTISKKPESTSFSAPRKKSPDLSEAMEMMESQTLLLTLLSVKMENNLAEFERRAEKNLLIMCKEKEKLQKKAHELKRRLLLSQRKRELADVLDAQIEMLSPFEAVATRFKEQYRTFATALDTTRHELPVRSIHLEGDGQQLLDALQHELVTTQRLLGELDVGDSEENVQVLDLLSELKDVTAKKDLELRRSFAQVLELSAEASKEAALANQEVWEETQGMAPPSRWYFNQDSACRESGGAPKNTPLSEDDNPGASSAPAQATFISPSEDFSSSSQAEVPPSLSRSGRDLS
inactive: vemurafenib -0.042 | [1] 0.04 | barasertib -0.05 | [2] -0.049 | volasertib 0.037 | [3] -0.005 | [4] -0.048 | [5] 0.029 | saracatinib 0.031 | sotrastaurin -0.001 | alvocidib 0.067 | Tubastatin A -0.173 | [6] -0.012 | defactinib -0.06 | [7] 0.064 | encorafenib 0.063 | [8] -0.004 | alisertib -0.063 | [9] -0.075 | gefitinib -0.031

ISY1 isoform 1 (UniProt Q9ULR0)
UniProt Q9ULR0, sequence (Q9ULR0 whole entry, looked up): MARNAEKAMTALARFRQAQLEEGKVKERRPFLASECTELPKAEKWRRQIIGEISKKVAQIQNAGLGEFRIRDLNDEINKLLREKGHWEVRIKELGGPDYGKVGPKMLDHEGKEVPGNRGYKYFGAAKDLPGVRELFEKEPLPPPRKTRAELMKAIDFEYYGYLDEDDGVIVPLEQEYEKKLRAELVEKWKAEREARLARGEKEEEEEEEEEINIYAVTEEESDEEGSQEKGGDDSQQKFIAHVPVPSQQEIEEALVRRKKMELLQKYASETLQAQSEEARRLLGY
inactive: vemurafenib -0.186 | [1] 0.034 | barasertib 0.018 | [2] 0.066 | volasertib -0.025 | [3] -0.012 | [4] -0.101 | [5] 0.02 | saracatinib 0.026 | sotrastaurin 0.032 | alvocidib -0.05 | Tubastatin A -0.03 | [6] 0.013 | defactinib 0.082 | encorafenib -0.03 | [8] -0.149 | alisertib -0.012 | [9] 0.016 | gefitinib 0.075
active: [7] 0.366
